Some test systems named below: HCT-15 colon; HT29 colon; SNB-75 CNS; SNB-19 CNS; U251 CNS; PC-3 prostate; SK-MEL-5 melanoma; UACC-62 melanoma; LOX IMVI melanoma; SK-MEL-28 melanoma; SK-MEL-2 melanoma; EKVX NSCLC; SN12C renal; UO-31 renal; TK-10 renal; ACHN renal; CAKI-1 renal; A498 renal; CCRF-CEM leukemia; MOLT-4 leukemia.
What all share (assay): NCI-60 one-dose screen, 48 h (100 = growth as untreated, 0 = no growth, -100 = all killed)
Conditions in all cases: 10 µM unless noted

Compounds without any hit were thinned out: in the full panel of roughly 83,000, 20% have a hit.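 A percent growth of 40 corresponds to 60% growth inhibition; 0 means no net growth; -100 means all cells died. Active threshold: below 10.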 A number with no mark means an inactive call. The source made the active and inactive calls.

Regarding `O=C(CN1CCN(c2cc(=O)[nH]c3ccc(F)cc23)CC1)N(c1ccccc1)c1ccccc1`, the growth in the assay on HCT-15 colon is 97.7%; with HT29 colon, 110%; with SNB-75 CNS, 71.3%; in the assay with SNB-19 CNS, 93.4%; in the assay with U251 CNS, 107%; with PC-3 prostate it was 96.5%. In addition, the growth in the assay with SK-MEL-5 melanoma was 100%; in the assay with UACC-62 melanoma it was 98%; in the assay with LOX IMVI melanoma it was 101%; in the assay with SK-MEL-28 melanoma, 111%; with SK-MEL-2 melanoma it was 106%; in the assay on EKVX NSCLC, 96.8%. In addition, the growth in the assay on SN12C renal is 97.1%; in the assay with UO-31 renal it was 90.3%; in the assay on TK-10 renal it was 98.7%; in the assay with ACHN renal, 105%; in the assay on CAKI-1 renal, 95.1%; in the assay with A498 renal, 83.7%. For the same molecule, the growth with CCRF-CEM leukemia is 102%; with MOLT-4 leukemia, 99.5%.

In the case of `CCOC(=O)c1cccnc1Nc1ccc(NC(=O)Nc2ccc(Cl)c(C(F)(F)F)c2)cc1`, the growth was 14.4% in the assay on HCT-15 colon; 36.1% with HT29 colon; 106% with SNB-75 CNS; 49.3% in the assay with SNB-19 CNS; 30.1% with U251 CNS; 7.22% (active) in the assay on PC-3 prostate. Also, the growth is 67.8% in the assay on SK-MEL-5 melanoma; 45.4% in the assay on UACC-62 melanoma; 22.5% in the assay on LOX IMVI melanoma; 43.7% in the assay with SK-MEL-28 melanoma; 37.2% in the assay on SK-MEL-2 melanoma; 40.6% with EKVX NSCLC. Besides, the growth was 51.3% with SN12C renal; 34.1% with UO-31 renal; 40.3% with TK-10 renal; 35.3% with ACHN renal; 22.6% in the assay on CAKI-1 renal; 41.3% in the assay with A498 renal. Also, the growth is 29.5% in the assay on CCRF-CEM leukemia and 24.9% in the assay on MOLT-4 leukemia.

For `Cc1ccc(NC2=C(Cl)C(=O)c3nc(C)ccc3C2=O)c(C)c1`, the growth in the assay with HCT-15 colon is -57.7% (active); with HT29 colon, 80.5%; in the assay on SNB-75 CNS, 87.9%; in the assay on SNB-19 CNS it was 30.5%; in the assay on U251 CNS it was 22.6%; in the assay on PC-3 prostate, 22.6%. For the same molecule, the growth in the assay on SK-MEL-5 melanoma was -50.2% (active); in the assay with UACC-62 melanoma it was 18.5%; in the assay on LOX IMVI melanoma it was -29.2% (active); in the assay on SK-MEL-28 melanoma, 30.9%; in the assay on SK-MEL-2 melanoma, 4.04% (active); in the assay with EKVX NSCLC it was 49.1%. In addition, the growth with SN12C renal is -69.1% (active); in the assay on UO-31 renal it was -13% (active); in the assay on TK-10 renal it was 126%; with ACHN renal it was -24.7% (active); in the assay on CAKI-1 renal, 85.5%; in the assay on A498 renal, 60.5%. Also, the figures for the growth with CCRF-CEM leukemia and in the assay with MOLT-4 leukemia were 1.19% (active) and 1.38% (active), respectively.

On to `Cc1ccc2c(n1)C(=O)C(Cl)=C(Nc1ccc(C(F)(F)F)cc1)C2=O`, for which the growth is -58.6% (active) in the assay with HCT-15 colon; 96.8% in the assay on HT29 colon; 115% in the assay on SNB-75 CNS; 97.5% with SNB-19 CNS; 91.5% in the assay on U251 CNS; 72.4% in the assay on PC-3 prostate. Also, the growth is 95.3% with SK-MEL-5 melanoma; 96.6% with UACC-62 melanoma; -57.1% (active) in the assay with LOX IMVI melanoma; 51% in the assay on SK-MEL-28 melanoma; 103% in the assay with SK-MEL-2 melanoma; 77.2% in the assay with EKVX NSCLC. Moreover, the growth is 91.8% in the assay on SN12C renal; -85.2% (active) with UO-31 renal; 85.4% with TK-10 renal; -98.4% (active) in the assay on ACHN renal; 44.4% in the assay with CAKI-1 renal; 79% in the assay with A498 renal. Also, the growth with CCRF-CEM leukemia is 2.47% (active); in the assay with MOLT-4 leukemia, 8.71% (active).

As for `CCCCSC1=C(Cl)CN(c2ccc(Cl)cc2)C1=O`, the growth in the assay on HCT-15 colon is 96.1%; with HT29 colon, 105%; with SNB-75 CNS, 104%; with SNB-19 CNS it was 93.3%; in the assay with U251 CNS, 93.6%; in the assay with PC-3 prostate it was 98.4%. The growth with SK-MEL-5 melanoma is 98.3%; with UACC-62 melanoma it was 93.4%; in the assay on LOX IMVI melanoma, 62.4%; with SK-MEL-28 melanoma, 102%; with SK-MEL-2 melanoma, 103%; in the assay with EKVX NSCLC it was 101%. Besides, the growth in the assay on SN12C renal is 104%; in the assay with UO-31 renal it was 91.1%; in the assay with TK-10 renal, 140%; in the assay on ACHN renal, 104%; with CAKI-1 renal, 93.9%; with A498 renal, 101%. Also, the figures for the growth in the assay on CCRF-CEM leukemia and in the assay with MOLT-4 leukemia were 89.9% and 86.2%, respectively.

Regarding `CN(C)CC(=O)Nc1nc(-c2cccc(NS(=O)(=O)c3cccc4c(N(C)C)cccc34)c2)cs1`, the growth in the assay on HCT-15 colon was 75.8%; in the assay on HT29 colon, 94.3%; with SNB-75 CNS it was 95.6%; with SNB-19 CNS it was 88.8%; with U251 CNS, 83.4%; with PC-3 prostate, 72%. The growth in the assay on SK-MEL-5 melanoma was 63.4%; with UACC-62 melanoma, 72.5%; with LOX IMVI melanoma it was 95.3%; in the assay with SK-MEL-28 melanoma, 104%; with SK-MEL-2 melanoma it was 94.1%; in the assay on EKVX NSCLC, 68.9%. Also, the growth was 75.3% with SN12C renal; 70.4% in the assay with UO-31 renal; 107% in the assay on TK-10 renal; 88.2% in the assay on ACHN renal; 78.8% in the assay on CAKI-1 renal; 101% in the assay on A498 renal. Besides, the growth is 83.7% with CCRF-CEM leukemia and 80.4% with MOLT-4 leukemia.

For the molecule `Cc1csc(/N=C(N)/N=C(\N)c2cccc(Br)c2)n1`, the growth in the assay with HCT-15 colon is 67%; in the assay on HT29 colon it was 97.4%; in the assay on SNB-75 CNS, 72.8%; in the assay on SNB-19 CNS, 79.2%; in the assay on U251 CNS, 91.5%; in the assay on PC-3 prostate it was 87.9%. Further, the growth with SK-MEL-5 melanoma was 97.6%; in the assay with UACC-62 melanoma, 74.5%; in the assay with LOX IMVI melanoma, 90.4%; in the assay on SK-MEL-28 melanoma, 92.1%; with SK-MEL-2 melanoma it was 101%; in the assay with EKVX NSCLC it was 88.9%. For the same molecule, the growth with SN12C renal was 90.7%; in the assay on UO-31 renal it was 86.4%; with TK-10 renal, 149%; with ACHN renal it was 97.7%; with CAKI-1 renal, 85.7%; in the assay with A498 renal, 81.5%. Further, the growth in the assay on CCRF-CEM leukemia is 98.6%; in the assay with MOLT-4 leukemia it was 96.5%.

`COc1ccc2c(c1)c(-c1nnc(N)nc1-c1c[nH]c3ccc(F)cc13)cn2C`: the growth is 27.7% in the assay with HCT-15 colon; 11.1% with HT29 colon; 24.3% in the assay on SNB-75 CNS; 45.2% with SNB-19 CNS; 34.5% with U251 CNS; 51.2% with PC-3 prostate. For the same molecule, the growth was 35.4% in the assay with SK-MEL-5 melanoma; 35.9% in the assay on UACC-62 melanoma; 42.7% in the assay on LOX IMVI melanoma; 67.5% in the assay on SK-MEL-28 melanoma; 36.3% in the assay with SK-MEL-2 melanoma; 55.5% in the assay on EKVX NSCLC. Also, the growth with SN12C renal is 69.5%; in the assay on UO-31 renal, 75.6%; with TK-10 renal it was 90%; with ACHN renal, 64.5%; in the assay on CAKI-1 renal it was 41.6%; in the assay on A498 renal, 27.5%. The growth in the assay with CCRF-CEM leukemia was 22.3%; in the assay on MOLT-4 leukemia, 26.2%.
